Screens from PubChem BioAssay.
Sampled rows, rich in hits. Any-hit rate of the full collection: about 6.8%.
Tcruzi prolif: T. cruzi intracellular proliferation inhibitors, primary screen, cell-based, beta-gal Tulahuen parasites, NIH3T3 host, luminescence; AID 624255, 2012; inhibition, % at 8.34 µM; hit rate 5.9% among 77,000; T. cruzi beta-gal in NIH3T3, GalScreen luminescence, 90 h;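 active = mean inhibition above about 93%, with at least 55% of replicates each passing it, limit read from the data, passing the limit was not always enough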
C diff growth: C. difficile growth inhibitors, primary screen, HTS; Clostridium difficile clinical isolate growth, OD600, 24 h; active compounds read low; hit rate 0.25% among 86,000; growth activity, negative = inhibition, % at 16 µg/mL (by protocol); AID 1259249, 2017;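 active = mean growth activity at or below -80% and every replicate also at or below -80%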
Pf Dd2 inh: P. falciparum Dd2 growth inhibitors, primary screen, SYBR Green fluorescence, single dose replicates. 72 h; active compounds read low. activity change, % at 10 µM. hit rate 2.3% among 94,000. AID 1159554, 2015; in the data active = activity change below about -80%
Each line names hits and unclear results; the compound was inactive in the other large screens.

Cc1ccc(S(=O)(=O)N(C)C[C@H]2Oc3ccc(NC(=O)Cc4cn(C)c5ccccc45)cc3C(=O)N([C@H](C)CO)C[C@@H]2C)cc1	Pf Dd2 inh -83
O=C(Nc1ccc(Cl)c(Cl)c1)N[C@@H]1CC[C@H](CCn2cc(C3CCCCC3)nn2)O[C@H]1CO	none
C[C@@H]1CN([C@@H](C)CO)C(=O)c2cc(NC(=O)Nc3ccc(C(F)(F)F)cc3)ccc2O[C@@H](C)CCCCO[C@H]1CN(C)CC1CCCCC1	C diff growth -107
COc1ccc(-c2ccc([C@@H]3[C@@H](CO)N(C(=O)NC(C)C)[C@H]3C#N)cc2)cc1	none
Cc1ccc(S(=O)(=O)N(C)C[C@@H]2Oc3ccc(NC(=O)Cc4cn(C)c5ccccc45)cc3CC(=O)N([C@@H](C)CO)C[C@H]2C)cc1	Pf Dd2 inh -83
C[C@@H]1CN([C@H](C)CO)C(=O)c2cccc(NC(=O)Nc3ccc(F)cc3)c2O[C@H]1CN(C)Cc1ccc(C(=O)Nc2ccccc2N)cc1	none (no result: Tcruzi prolif)
C[C@@H]1CN([C@@H](C)CO)C(=O)c2cc(NC(=O)C3CCCCC3)ccc2O[C@@H](C)CCCCO[C@H]1CN(C)S(=O)(=O)c1ccccc1	none
CN(C)C(=O)c1cccc(-c2ccc([C@@H]3[C@@H](CO)N(C(=O)C4CCCC4)[C@H]3C#N)cc2)c1	none (no result: Tcruzi prolif)
O=C(C[C@H]1C[C@@H]2c3cc(NC(=O)C4CCC4)ccc3O[C@@H]2[C@@H](CO)O1)NCc1ccc2c(c1)OCO2	none
C[C@@H]1CCCCO[C@@H](CN(C)C(=O)Nc2ccc3c(c2)OCO3)[C@@H](C)CN([C@H](C)CO)C(=O)c2cc(NC(=O)Nc3ccc(C(F)(F)F)cc3)ccc2O1	none
C[C@H](CO)N1C[C@H](C)[C@@H](CN(C)C(=O)Cc2cccnc2)Oc2cc(C#Cc3ccccc3F)ccc2S1(=O)=O	Pf Dd2 inh -84 (no result: Tcruzi prolif)
C[C@@H]1CN([C@@H](C)CO)C(=O)c2cc(NC(=O)Cc3cn(C)c4ccccc34)ccc2O[C@H]1CN(C)S(=O)(=O)c1ccccc1	none
C[C@@H]1CN([C@H](C)CO)C(=O)c2cc(/C=C/c3ccccc3)cnc2O[C@@H]1CN(C)Cc1ccccc1	none
C[C@H](CO)N1C[C@H](C)[C@H](CN(C)S(=O)(=O)c2ccccc2)Oc2ncc(C#Cc3ccccc3)cc2C1=O	none
CO[C@@H]1CN(C)C(=O)c2ccc(NC(=O)C3CCCC3)cc2OC[C@H](C)N(C(=O)CC2CC2)C[C@H]1C	none (no result: C diff growth)
C[C@@H]1CN([C@@H](C)CO)C(=O)c2c(c3ccccc3n2C)-c2ccccc2CO[C@H]1CN(C)Cc1ccc2c(c1)OCO2	Pf Dd2 inh -83 (no result: Tcruzi prolif)
COc1ccc(NC(=O)N[C@@H]2CC[C@@H](CC(=O)NC3CCCCC3)O[C@H]2CO)cc1	none (no result: Tcruzi prolif)
CCCNC(=O)NC[C@@H]1[C@H](c2ccc(C3=CCCCC3)cc2)[C@H](CO)N1C(C)=O	none
C[C@@H]1CN([C@H](C)CO)C(=O)c2cc(NC(=O)C3CCCCC3)ccc2O[C@@H](C)CCCCO[C@H]1CN(C)S(=O)(=O)c1ccccc1	none
COc1cccc(NC(=O)N2[C@@H](CO)[C@H](c3ccccc3)[C@@H]2CNCC(C)C)c1	Pf Dd2 inh -91 (no result: Tcruzi prolif)
COc1ccc(NC(=O)N2CCCCN3[C@@H](CO)[C@H](c4ccc(C5=CCCC5)cc4)[C@@H]3C2)cc1	none
C[C@@H]1CCCCO[C@H](CN(C)C(=O)Nc2cccc3ccccc23)[C@@H](C)CN([C@@H](C)CO)C(=O)c2cc(NS(C)(=O)=O)ccc2O1	none
COc1ccc2c3c([nH]c2c1)[C@@H](CO)N(Cc1cccc(F)c1)CC31CCN(C(C)=O)CC1	Pf Dd2 inh -93 (no result: Tcruzi prolif)
N#C[C@H]1[C@@H](c2ccc(C3=CCCCC3)cc2)[C@@H](CO)N1C(=O)c1cccc(F)c1	none
CN1C(=O)c2cc(NC(=O)c3ccc(F)c(F)c3)ccc2OC[C@H]2O[C@H](CC(=O)N[C@@H]3CCN(Cc4ccccc4)C3)CC[C@@H]21	none (no result: Pf Dd2 inh)
C[C@@H]1CN([C@@H](C)CO)C(=O)c2cc(NC(=O)Nc3ccc4c(c3)OCO4)ccc2O[C@@H](C)CCCCO[C@H]1CN(C)C(=O)C1CCCCC1	none
C[C@@H]1CCCCO[C@@H](CN(C)CC2CCCCC2)[C@@H](C)CN([C@@H](C)CO)C(=O)c2cc(NC(=O)Nc3cccc4ccccc34)ccc2O1	Pf Dd2 inh -82
C[C@H]1CCCCO[C@H](CN(C)CC2CC2)[C@@H](C)CN([C@@H](C)CO)C(=O)c2cc(NC(=O)Nc3ccc(C(F)(F)F)cc3)ccc2O1	Pf Dd2 inh -85
C/C=C/c1ccc2c(c1)[C@H]1[C@H](CCN1C(=O)c1ccc3c(c1)OCO3)[C@H](CO)N2	Pf Dd2 inh -90 (no result: Tcruzi prolif)
CO[C@@H]1CN(C)C(=O)c2cc(NS(=O)(=O)CC(F)(F)F)ccc2OC[C@H](C)N(Cc2nccs2)C[C@H]1C	none (no result: C diff growth)
C[C@@H]1CCCCO[C@@H](CN(C)Cc2ccc(C(F)(F)F)cc2)[C@H](C)CN([C@@H](C)CO)C(=O)c2cc(NC(=O)Nc3ccc(F)cc3)ccc2O1	none (no result: C diff growth)
COc1ccc(NC(=O)Nc2ccc3c(c2)CC(=O)N([C@H](C)CO)C[C@@H](C)[C@@H](CN(C)Cc2ccc(C(=O)Nc4ccccc4N)cc2)O3)cc1	none (no result: Tcruzi prolif)
C[C@H](CO)N1C[C@H](C)[C@@H](CN(C)Cc2ccccc2)OCCCC[C@H](C)Oc2ccc(NC(=O)Nc3cccc4ccccc34)cc2C1=O	none (no result: Tcruzi prolif)
CCCN1C[C@H](C)[C@@H](OC)CN(C)C(=O)c2cc(NC(=O)Nc3cccc(F)c3)ccc2OC[C@H]1C	Pf Dd2 inh -82.1
CCCNC(=O)C[C@H]1C[C@H]2c3cc(NC(=O)Nc4ccc(OC)cc4)ccc3O[C@H]2[C@H](CO)O1	none
C[C@H](CO)N1C[C@H](C)[C@@H](CN(C)C(=O)Nc2ccc(C(F)(F)F)cc2)OCCCC[C@H](C)Oc2ccc(NC(=O)Nc3ccc4c(c3)OCO4)cc2C1=O	Tcruzi prolif 119
CO[C@H]1CN(C)C(=O)c2cc(NC(=O)Nc3cccc(F)c3)ccc2OC[C@@H](C)N(C(=O)Nc2c(C)noc2C)C[C@@H]1C	none (no result: C diff growth)
C[C@@H]1CN([C@@H](C)CO)C(=O)c2cc(NC(=O)Nc3ccc(C(F)(F)F)cc3)ccc2O[C@@H](C)CCCCO[C@H]1CN(C)C	none
O=C(CN1CCOCC1)NCC[C@@H]1CC[C@H](NC(=O)Nc2ccccc2)[C@@H](CO)O1	none
C[C@@H]1CN([C@@H](C)CO)S(=O)(=O)c2ccc(C#Cc3ccccc3F)cc2O[C@@H]1CN(C)C(=O)c1ccc2c(c1)OCO2	none (no result: Tcruzi prolif)
C[C@@H]1CN([C@H](C)CO)C(=O)c2cccc(NC(=O)Nc3ccc4c(c3)OCO4)c2O[C@@H]1CN(C)Cc1ccc(C(=O)Nc2ccccc2N)cc1	Pf Dd2 inh -91 (no result: C diff growth)
COc1cccc(NC(=O)N[C@@H]2C=C[C@@H](CC(=O)N3CCOCC3)O[C@@H]2CO)c1	none (no result: Tcruzi prolif)
Cn1cnc(S(=O)(=O)N[C@H]2CC[C@H](CC(=O)Nc3ccccc3)O[C@H]2CO)c1	none (no result: Tcruzi prolif, Pf Dd2 inh)
COc1cccc(-c2ccc3c(c2)O[C@H](CN(C)C(=O)C2CC2)[C@H](C)CN([C@H](C)CO)S3(=O)=O)c1	none (no result: C diff growth)
C[C@@H]1CCCCO[C@@H](CN(C)C(=O)C2CCCCC2)[C@H](C)CN([C@H](C)CO)C(=O)c2cc(NC(=O)Nc3ccc4c(c3)OCO4)ccc2O1	Tcruzi prolif 107
C[C@@H]1CCCCO[C@H](CN(C)C(=O)Cc2ccccc2)[C@H](C)CN([C@H](C)CO)C(=O)c2cc(N(C)C)ccc2O1	none (no result: Pf Dd2 inh)
